Test results reported in the supplement of paper PMC10981050.
“And” between values parts separate entries of the source, which are not always exact repeats. Equal values may be shown once. Where a name gives a salt, the structure may show the parent alone.

Legend:
Experiment in all cases: cell viability relative to vehicle control; higher = less cytotoxic
Details in all cases: 10 µM
K562 = test system: K562
Procedure, shortened: (§1)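 Each screen used CRISPR-edited mutant and wild-type clones from four leukaemia lines. Compounds were acoustically dispensed at a single 10 µM dose, and CellTiter-Glo luminescence was read after 48 h with the supernatant first removed. Viability was analysed in Genedata Screener and given as percent of the on-plate vehicle control.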

MARIMO = test system: MARIMO
Procedure, shortened: as §1

MOLM14 = test system: MOLM14
Procedure, shortened: as §1

OCI-AML2 = test system: OCI-AML2
Procedure, shortened: as §1

SMILES | cell viability (K562; SRSF2 genotype: SRSF2 P95H/wt) | cell viability (K562; SRSF2 genotype: SRSF2 wt/wt) [%] | cell viability (MARIMO; SRSF2 genotype: SRSF2 P95H/wt) [%] | cell viability (MARIMO; SRSF2 genotype: SRSF2 wt/wt) [%] | cell viability (MOLM14; SRSF2 genotype: SRSF2 P95H/wt) [%] | cell viability (MOLM14; SRSF2 genotype: SRSF2 wt/wt) [%] | cell viability (OCI-AML2; SRSF2 genotype: P95H/wt) [%] | cell viability (OCI-AML2; SRSF2 genotype: wt/wt) [%]
COc1c(C)cnc(Cn2cnc3c(Cl)nc(N)nc32)c1C | 21.6% and 31% | 29.2 | 32.7 | 25.9 | 2.67 | 2.88 | 18.4 | 22.2
CC(C)OC(=O)C1=CN(C(=O)c2ccc(F)c(F)c2)CC(C)(C)c2c1[nH]c1ccccc21 [Turofexorate Isopropyl (XL335)] | 100% and 97.7% | 103 | 96.7 | 102 | 97 | 98.5 | 92.7 | 96.7
CC1(C)[C@@H](O[C@H]2O[C@H](C(=O)O)[C@@H](O)[C@H](O)[C@H]2O[C@@H]2O[C@H](C(=O)O)[C@@H](O)[C@H](O)[C@H]2O)CC[C@]2(C)[C@H]3C(=O)C=C4[C@@H]5C[C@@](C)(C(=O)O)CC[C@]5(C)CC[C@@]4(C)[C@]3(C)CC[C@@H]12 [Diammonium Glycyrrhizinate] | 98.9% and 104% | 99.1 | 101 | 99.7 | 100 | 103 | 101 | 114
C=CC(=O)Nc1cccc(Nc2nc(Nc3ccc(OCCOC)cc3)ncc2F)c1 | 66.8% and 79.5% | 73.4 | 62.1 | 60.4 | 9.43 | 6.93 | 28.2 | 31.8
CC(=O)CCc1ccccc1 [Benzylacetone] | 100% and 103% | 104 | 101 | 92.5 | 106 | 98.6 | 106 | 94.8
Nc1cccc2c1C(=O)N(C1CCC(=O)NC1=O)C2=O (configuration not stated) [Pomalidomide] | 102% and 96.9% | 88 | 87.4 | 99 | 88.5 | 93.5 | 120 | 121
CN1CCN(Cc2ccc(-c3cnc4[nH]cc(-c5ccc6[nH]ccc6c5)c4c3)cc2)CC1 | 2.18% and 1.72% | 2.36 | 0.62 | 0.44 | 0.32 | 0.4 | 0.33 | 0.41
Cc1ccc(S(=O)(=O)OCC(=O)Nc2ccc(C(=O)O)c(O)c2)cc1 | 95.9% and 95.6% | 97.9 | 95.7 | 102 | 99.7 | 101 | 94.2 | 101
N=C(N)NC(=N)NCCc1ccccc1 [Phenformin hydrochloride] | 84.6% and 93.3% | 91.7 | 93.2 | 98.2 | 101 | 94.9 | 86 | 89.3
Cc1cc(-c2ccc(CC(=O)Nc3ccc(-c4cccnc4)cc3)cc2)ccn1 | 77% and 83% | 86.9 | 81.5 | 86.3 | 103 | 102 | 74 | 78.9
CCCN[C@H]1CCc2nc(N)sc2C1 [Pramipexole (Mirapex)] | 102% and 81.8% | 83.3 | 81.9 | 83.9 | 71.3 | 84.3 | 80.9 | 87.8
COc1ccc(COc2cc3oc(=O)c4cc(C(C)O)ccc4c3cc2OC)cc1 (configuration not stated) [Palomid 529] | 101% and 111% | 104 | 105 | 103 | 102 | 101 | 106 | 97.2
Cc1cc2c3c([n+](C)c4ccc(F)cc4c3c1)-c1cc(F)ccc1N2C [RHPS 4 methosulfate] | 48.6% and 58.2% | 61.4 | 52.5 | 50.6 | 5.12 | 27.5 | 0.13 | 8.9
NC(=O)NO [Hydroxyurea (Cytodrox)] | 102% and 106% | 103 | 97.5 | 105 | 109 | 108 | 108 | 108
COC(=O)Nc1nc2cc(C(=O)c3cccs3)ccc2[nH]1 [Nocodazole] | 12.2% and 32.6% | 34.7 | 7.65 | 8.94 | 1.15 | 3.4 | 5.25 | 7.85
COc1cc2nc(N3CCN(C(=O)C4CCCO4)CC3)nc(N)c2cc1OC (configuration not stated) [Terazosin HCl] | 97.7% and 96.9% | 96.6 | 99.5 | 102 | 101 | 99.2 | 103 | 104
O=C(O)c1cc(O)ccc1O [Gentisic acid] | 100% and 104% | 99.6 | 101 | 105 | 101 | 102 | 102 | 111
CC(C)Cn1cnc2c(N)nc3ccccc3c21 [Imiquimod] | 80.9% and 85.2% | 77.2 | 78.5 | 92.4 | 78.1 | 84.8 | 85.9 | 85.4
COC(=O)CC1CC(c2ccc(O)cc2)=NO1 (configuration not stated) | 113% and 102% | 104 | 102 | 112 | 77.1 | 102 | 104 | 103
CCC(=O)OCC(=O)[C@@]1(OC(=O)CC)[C@@H](C)C[C@H]2[C@@H]3CCC4=CC(=O)C=C[C@]4(C)[C@@]3(Cl)[C@@H](O)C[C@@]21C [Beclomethasone dipropionate] | 87.4% and 91.4% | 87.7 | 90 | 97.8 | 86 | 93 | 105 | 117
COc1ccc(-c2coc3cc(O)cc(O)c3c2=O)cc1 [Biochanin A (4-Methylgenistein)] | 97.6% and 85.7% | 85.2 | 79.3 | 90 | 96.5 | 91.3 | 82.5 | 79.5
OC(CNCC(O)C1CCc2cc(F)ccc2O1)C1CCc2cc(F)ccc2O1 (configuration not stated) [Nebivolol HCl] | 61.4% and 73% | 80.7 | 60.4 | 60.5 | 58.6 | 62.5 | 50.6 | 61.5

SMILES | cell viability (K562; SRSF2 genotype: SRSF2 P95H/wt) | cell viability (K562; SRSF2 genotype: SRSF2 wt/wt) [%] | cell viability (MARIMO; SRSF2 genotype: SRSF2 P95H/wt) [%] | cell viability (MARIMO; SRSF2 genotype: SRSF2 wt/wt) [%] | cell viability (MOLM14; SRSF2 genotype: SRSF2 P95H/wt) [%] | cell viability (MOLM14; SRSF2 genotype: SRSF2 wt/wt) [%] | cell viability (OCI-AML2; SRSF2 genotype: P95H/wt) [%] | cell viability (OCI-AML2; SRSF2 genotype: wt/wt) [%]
CC1OC(OC2C(CO)OC(OCC3OC(OC(=O)C45CCC(C)(C)CC4C4=CCC6C7(C)CCC(OC8OCC(O)C(O)C8O)C(C)(CO)C7CCC6(C)C4(C)CC5)C(O)C(O)C3O)C(O)C2O)C(O)C(O)C1O (configuration not stated) [Hederacoside D] | 98.3% and 104% | 101 | 95.7 | 103 | 105 | 99.3 | 97 | 103
CCCC(=O)Nc1ccc(OCC(O)CNC(C)C)c(C(C)=O)c1 (configuration not stated) [Acebutolol HCl] | 96.2% and 86.2% | 86.2 | 97.3 | 95.1 | 92.4 | 93.3 | 94.9 | 91.7
CC(C)n1nc(-c2cc3cc(O)ccc3[nH]2)c2c(N)ncnc21 [Torkinib (PP242)] | 21.2% and 25.5% | 21.9 | 23.1 | 23 | 12.8 | 9.03 | 9.37 | 15.1
COc1cc(Nc2c(C#N)cnc3cc(OCCCN4CCN(C)CC4)c(OC)cc23)c(Cl)cc1Cl [Bosutinib (SKI-606)] | 2.19% and 3.5% | 3.73 | 38.5 | 37.6 | 7.61 | 11.1 | 1.53 | 7.73
Cc1ccc(S(=O)(=O)Nc2cc(-c3ccc(C#N)s3)ccc2C)cc1 | 12.9% and 36.3% | 33.5 | 7.34 | 8.88 | 1.58 | 1.53 | 2.78 | 5.12
C=CC(=O)Nc1cccc(Nc2nc(Nc3ccc(Oc4ccnc(C(=O)NC)c4)cc3)ncc2F)c1 | 87.5% and 95.6% | 85.1 | 83.4 | 83.8 | 53.1 | 53.4 | 57.5 | 63.8
CC(CCC(=O)NCCS(=O)(=O)O)C1CCC2C3C(O)CC4CC(O)CCC4(C)C3CCC12C (configuration not stated) [Taurochenodeoxycholic acid] | 104% and 101% | 99.3 | 103 | 108 | 104 | 104 | 109 | 97.8
O=C(c1cc(Cc2n[nH]c(=O)c3ccccc23)ccc1F)N1CCN(C(=O)C2CC2)CC1 | 92.6% and 101% | 97.2 | 84 | 96.1 | 59.4 | 31 | 44.6 | 58
C=C1CC2(O)OC3(CC2C(C)C)C(C)CCC13 (configuration not stated) [Curcumol] | 106% and 101% | 102 | 112 | 107 | 97.8 | 108 | 99.9 | 102
C[n+]1c2ccccc2nc2ccccc21 [Phenazine methosulfate] | 6.28% and 2.85% | 13.5 | 4.9 | 8.06 | 2.87 | 1.78 | 2.71 | 4.56
Cc1ccccc1-c1cc(N2CCN(C)CC2)ncc1N(C)C(=O)C(C)(C)c1cc(C(F)(F)F)cc(C(F)(F)F)c1 [Netupitant] | 90.3% and 95.2% | 94.6 | 104 | 93.8 | 107 | 98.4 | 70.3 | 75.3
CS(=O)(=O)N1CCc2c(-c3cnc(N)nc3)nc(N3CCOCC3)nc21 | 56.4% and 67% | 66.8 | 53.6 | 42.5 | 34.2 | 35.9 | 17.8 | 25.3
O=C1C[C@@H](c2ccc(O)c(O)c2)Oc2cc(O)cc(O)c21 [Eriodictyol] | 98.5% and 97.3% | 108 | 88.6 | 96.1 | 112 | 104 | 96.8 | 95.2
CC(=O)Nc1nc(C)c(-c2ccc(Cl)c(S(=O)(=O)NCCO)c2)s1 | 74.9% and 77.5% | 81.1 | 38.1 | 38.7 | 32.8 | 37.1 | 12.2 | 24.4
CC(C)Oc1ccc(-c2nn([C@@H](C)c3oc4ccc(F)cc4c(=O)c3-c3cccc(F)c3)c3ncnc(N)c23)cc1F | 89.1% and 94.3% | 87.6 | 84.8 | 94.9 | 77 | 71.8 | 67.4 | 72.3
Cc1cccc(N(C)C(=S)Oc2ccc3ccccc3c2)c1 [Tolnaftate] | 99.7% and 106% | 91.9 | 89.3 | 109 | 96.9 | 101 | 106 | 109
Cc1ccc(NC(=O)c2cccc(C(C)(C)C#N)c2)cc1Nc1ccc2ncn(C)c(=O)c2c1 | 12.9% and 33% | 25.2 | 44 | 40.9 | 44.9 | 35.3 | 42.7 | 41.7
Cc1ccc(CNc2ncnc3ccc(-c4ccc(CO)o4)cc23)o1 | 97.3% and 96.8% | 101 | 90 | 95.8 | 81.7 | 94.2 | 77.5 | 84.3
Cc1ccc2oc(=O)ccc2c1 [6-Methylcoumarin] | 99.5% and 87.8% | 91.3 | 97.3 | 98.6 | 95 | 101 | 91.1 | 107
O=C(Oc1coc(CSc2ncccn2)cc1=O)c1ccc([N+](=O)[O-])cc1 | 88.1% and 95.5% | 100 | 98.3 | 98.7 | 96.5 | 97.4 | 97.9 | 81.8
Nc1ccc(O)cc1 [4-Aminophenol] | 63.2% and 50.9% | 83.5 | 45.6 | 50 | 12.1 | 23.2 | 3.01 | 12
COc1ccc(-c2cc(=O)c3c(O)c(OC)c(O)cc3o2)cc1OC [Eupatilin] | 101% and 99.5% | 97 | 92.3 | 98.2 | 48.7 | 60.2 | 69.4 | 71.2
